Assay results taken from PubChem BioAssay (EPA / NIEHS).
Calls of active or inactive are those of the source. The calls were made as follows: active = hit-call score of the fitted dose curve at least 0.9, where 1 is the maximum; inactive = score below 0.9.

Read-out: Epidermal growth factor receptor (EGFR), EGFR (gene 1956)
Assay: BSK_hDFCGF_EGFR: BioMAP Diversity Plus: hDFCGF Assay for Epidermal growth factor receptor (EGFR) Biomarker Activity (AID 2283057)
Conditions: primary human foreskin fibroblasts; actives raise or lower the signal
How it was run: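 Primary human foreskin fibroblasts (hDFCGF system), sampled 24 h after dosing; EGFR quantified by ELISA. Bidirectional fit relative to DMSO baseline; SRB total-protein staining in parallel cultures for cytotoxicity.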

Row | Compound | outcome
1 | CCCCCCCCCCCC#N | inactive
2 | CC(C)CCCCCCCOC(=O)c1ccccc1C(=O)OCCCCCCCC(C)C | inactive
3 | O=[N+]([O-])C=Cc1ccccc1 | inactive
4 | O=[N+]([O-])c1ccc(Cl)cc1 | inactive
5 | Nc1ccc(-c2ccc(N)c(N)c2)cc1N | inactive

Read-out: Interleukin-8 (IL8), CXCL8 (gene 3576)
Assay: BSK_hDFCGF_IL8: BioMAP Diversity Plus: hDFCGF Assay for Interleukin-8 (IL8) Biomarker Activity (AID 2283058)
Conditions: primary human foreskin fibroblasts; actives raise or lower the signal
How it was run: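 ELISA read-out of IL-8 from primary human foreskin fibroblast cultures taken 24 h after dosing; values are bidirectional fits relative to DMSO vehicle.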

Row | Compound | outcome | AC50
6 | CCCCCCCCCCCC#N | inactive | –
7 | CC(C)CCCCCCCOC(=O)c1ccccc1C(=O)OCCCCCCCC(C)C | inactive | –
8 | O=[N+]([O-])C=Cc1ccccc1 | – | 4.35 µM (active)
9 | O=[N+]([O-])c1ccc(Cl)cc1 | inactive | –
10 | Nc1ccc(-c2ccc(N)c(N)c2)cc1N | inactive | –

Read-out: not listed separately
Assay: BSK_hDFCGF_Proliferation: Cell Proliferation Assessment in the BioMAP Diversity Plus: hDFCGF Assay (AID 2283059);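 also: curves fitted for both rise and fall of signal versus DMSO baseline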
Conditions: primary human foreskin fibroblasts
How it was run: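 Total protein read at 560 nm after 0.1% SRB staining of TCA-fixed human skin fibroblasts, […]. Activity is fitted in both directions relative to DMSO as baseline.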

Row | Compound | AC50 | outcome
11 | CCCCCCCCCCCC#N | 10.1 µM (active) | –
12 | CC(C)CCCCCCCOC(=O)c1ccccc1C(=O)OCCCCCCCC(C)C | – | inactive
13 | O=[N+]([O-])C=Cc1ccccc1 | 0.596 µM (active) | –
14 | O=[N+]([O-])c1ccc(Cl)cc1 | – | inactive
15 | Nc1ccc(-c2ccc(N)c(N)c2)cc1N | – | inactive

Read-out: Macrophage colony-stimulating factor (MCSF), CSF1 (gene 1435)
Assay: BSK_hDFCGF_MCSF: BioMAP Diversity Plus: hDFCGF Assay for Macrophage colony-stimulating factor (MCSF) Biomarker Activity (AID 2283060)
Conditions: primary human foreskin fibroblasts; actives raise or lower the signal
How it was run: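 ELISA read-out of M-CSF in human dermal foreskin fibroblast cultures, 24 h after chemical dosing; gain or loss of signal fitted bidirectionally relative to DMSO baseline.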

Row | Compound | AC50 | outcome
16 | CCCCCCCCCCCC#N | 28.8 µM (active) | –
17 | CC(C)CCCCCCCOC(=O)c1ccccc1C(=O)OCCCCCCCC(C)C | – | inactive
18 | O=[N+]([O-])C=Cc1ccccc1 | 2.91 µM (active) | –
19 | O=[N+]([O-])c1ccc(Cl)cc1 | – | inactive
20 | Nc1ccc(-c2ccc(N)c(N)c2)cc1N | 16.1 µM (active) | –

Read-out: TIMP metallopeptidase inhibitor 1 (TIMP1), TIMP1 (gene 7076)
Assay: BSK_hDFCGF_TIMP1: BioMAP Diversity Plus: hDFCGF Assay for TIMP metallopeptidase inhibitor 1 (TIMP1) Biomarker Activity (AID 2283062)
Conditions: primary human foreskin fibroblasts; actives raise or lower the signal
How it was run: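 ELISA readout of TIMP-1 from human dermal foreskin fibroblast cultures 24 h post-dosing. Curves were fitted in both directions against DMSO baseline, with SRB total-protein staining in parallel cultures as a cytotoxicity check.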

Row | Compound | AC50 | outcome
21 | CCCCCCCCCCCC#N | 33 µM (active) | –
22 | CC(C)CCCCCCCOC(=O)c1ccccc1C(=O)OCCCCCCCC(C)C | – | inactive
23 | O=[N+]([O-])C=Cc1ccccc1 | 13 µM (active) | –
24 | O=[N+]([O-])c1ccc(Cl)cc1 | – | inactive
25 | Nc1ccc(-c2ccc(N)c(N)c2)cc1N | – | inactive

Read-out: Monokine induced gamma interferon (MIG), CXCL9 (gene 4283)
Assay: BSK_hDFCGF_MIG: BioMAP Diversity Plus: hDFCGF Assay for Monokine induced gamma interferon (MIG) Biomarker Activity (AID 2283063)
Conditions: primary human foreskin fibroblasts; actives raise or lower the signal
How it was run: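 Fibroblasts (human foreskin, primary) dosed, 24 h, MIG by ELISA; fit bidirectional vs DMSO.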

Row | Compound | AC50 | outcome
26 | CCCCCCCCCCCC#N | 29.7 µM (active) | –
27 | CC(C)CCCCCCCOC(=O)c1ccccc1C(=O)OCCCCCCCC(C)C | – | inactive
28 | O=[N+]([O-])C=Cc1ccccc1 | 2.4 µM (active) | –
29 | O=[N+]([O-])c1ccc(Cl)cc1 | – | inactive
30 | Nc1ccc(-c2ccc(N)c(N)c2)cc1N | – | inactive

Read-out: Matrix Metallopeptidase 1 (MMP1), MMP1 (gene 4312)
Assay: BSK_hDFCGF_MMP1: BioMAP Diversity Plus: hDFCGF Assay for Matrix Metallopeptidase 1 (MMP1) Biomarker Activity (AID 2283064)
Conditions: primary human foreskin fibroblasts; actives raise or lower the signal
How it was run: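 Primary human foreskin fibroblasts in the hDFCGF system were dosed with test chemical, and MMP1 was measured by ELISA 24 h later. Values come from bidirectional curve fitting against the DMSO baseline.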

Row | Compound | AC50 | outcome
31 | CCCCCCCCCCCC#N | 37.7 µM (active) | –
32 | CC(C)CCCCCCCOC(=O)c1ccccc1C(=O)OCCCCCCCC(C)C | – | inactive
33 | O=[N+]([O-])C=Cc1ccccc1 | 3.96 µM (active) | –
34 | O=[N+]([O-])c1ccc(Cl)cc1 | – | inactive
35 | Nc1ccc(-c2ccc(N)c(N)c2)cc1N | – | inactive

Read-out: Vascular cell adhesion molecule 1 (VCAM1), VCAM1 (gene 7412)
Assay: BSK_hDFCGF_VCAM1: BioMAP Diversity Plus: hDFCGF Assay for Vascular cell adhesion molecule 1 (VCAM1) Biomarker Activity (AID 2283065);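 as to AC50: VCAM-1 protein level quantified by ELISA after 24 h chemical exposure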
Conditions: primary human foreskin fibroblasts; actives raise or lower the signal
How it was run: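 ELISA read-out of VCAM-1 on human skin fibroblasts, 24 h post-dose; gain or loss of signal fitted bidirectionally against DMSO baseline.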

Row | Compound | AC50 | outcome
36 | CCCCCCCCCCCC#N | 20.6 µM (active) | –
37 | CC(C)CCCCCCCOC(=O)c1ccccc1C(=O)OCCCCCCCC(C)C | – | inactive
38 | O=[N+]([O-])C=Cc1ccccc1 | 1.41 µM (active) | –
39 | O=[N+]([O-])c1ccc(Cl)cc1 | – | inactive
40 | Nc1ccc(-c2ccc(N)c(N)c2)cc1N | 11.7 µM (active) | –

Read-out: Plasminogen activator inhibitor-1 (PAI1), SERPINE1 (gene 5054)
Assay: BSK_hDFCGF_PAI1: BioMAP Diversity Plus: hDFCGF Assay for Plasminogen activator inhibitor-1 (PAI1) Biomarker Activity (AID 2283066)
Conditions: primary human foreskin fibroblasts; actives raise or lower the signal
How it was run: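 Human foreskin fibroblast primary cells, 24 h chemical exposure; PAI-1 measured by ELISA. Bidirectional fitting relative to DMSO; parallel cultures stained with SRB for total protein to flag overt cytotoxicity.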

Row | Compound | AC50 | outcome
41 | CCCCCCCCCCCC#N | 31.8 µM (active) | –
42 | CC(C)CCCCCCCOC(=O)c1ccccc1C(=O)OCCCCCCCC(C)C | – | inactive
43 | O=[N+]([O-])C=Cc1ccccc1 | 4.03 µM (active) | –
44 | O=[N+]([O-])c1ccc(Cl)cc1 | – | inactive
45 | Nc1ccc(-c2ccc(N)c(N)c2)cc1N | – | inactive

Read-out: Intercellular Adhesion Molecule 1 (ICAM1), ICAM1 (gene 3383)
Assay: BSK_KF3CT_ICAM1: BioMAP Diversity Plus: KF3CT Assay for Intercellular Adhesion Molecule 1 (ICAM1) Biomarker Activity (AID 2283067)
Conditions: primary human keratinocytes with fibroblasts; actives raise or lower the signal
How it was run: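 ELISA readout of ICAM-1; KF3CT human skin co-culture (keratinocytes + foreskin fibroblasts), 24 h post-dose; gain/loss fit vs DMSO baseline.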

Row | Compound | outcome | AC50
46 | CCCCCCCCCCCC#N | inactive | –
47 | CC(C)CCCCCCCOC(=O)c1ccccc1C(=O)OCCCCCCCC(C)C | inactive | –
48 | O=[N+]([O-])C=Cc1ccccc1 | – | 6.1 µM (active)
49 | O=[N+]([O-])c1ccc(Cl)cc1 | inactive | –

Read-out: Interferon-gamma inducible Protein 10 (IP10), CXCL10 (gene 3627)
Assay: BSK_KF3CT_IP10: BioMAP Diversity Plus: KF3CT Assay for Interferon-gamma inducible Protein 10 (IP10) Biomarker Activity (AID 2283068)
Conditions: primary human keratinocytes with fibroblasts; actives raise or lower the signal
How it was run: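 Human keratinocyte plus foreskin fibroblast primary co-culture exposed to test chemical for 24 h; IP-10 measured by ELISA. Concentration-response fitted bidirectionally against DMSO control as baseline.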

Row | Compound | outcome | AC50
50 | CCCCCCCCCCCC#N | inactive | –
51 | CC(C)CCCCCCCOC(=O)c1ccccc1C(=O)OCCCCCCCC(C)C | inactive | –
52 | O=[N+]([O-])C=Cc1ccccc1 | – | 6.18 µM (active)
53 | O=[N+]([O-])c1ccc(Cl)cc1 | inactive | –
54 | Nc1ccc(-c2ccc(N)c(N)c2)cc1N | inactive | –

Read-out: not listed separately
Assay: BSK_KF3CT_SRB: Viability Assessment in the BioMAP Diversity Plus: KF3CT Assay (AID 2283069);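 also: total protein by sulforhodamine B staining as a cytotoxicity measure; read 24 h after compound addition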
Conditions: primary human keratinocytes with fibroblasts
How it was run: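 Human primary keratinocyte plus foreskin fibroblast co-culture exposed to chemicals for 24 h. Total protein measured by 0.1% sulforhodamine B staining after 10% TCA fixation, read at 560 nm; bidirectional fitting versus DMSO baseline.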

Row | Compound | outcome | AC50
55 | CCCCCCCCCCCC#N | inactive | –
56 | CC(C)CCCCCCCOC(=O)c1ccccc1C(=O)OCCCCCCCC(C)C | inactive | –
57 | O=[N+]([O-])C=Cc1ccccc1 | – | 2.46 µM (active)
58 | O=[N+]([O-])c1ccc(Cl)cc1 | inactive | –
59 | Nc1ccc(-c2ccc(N)c(N)c2)cc1N | inactive | –

Read-out: Interleukin-1 alpha (IL1a), IL1A (gene 3552)
Assay: BSK_KF3CT_IL1a: BioMAP Diversity Plus: KF3CT Assay for Interleukin-1 alpha (IL1a) Biomarker Activity (AID 2283070)
Conditions: primary human keratinocytes with fibroblasts; actives raise or lower the signal
How it was run: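 Human keratinocyte plus foreskin fibroblast primary co-culture, sampled 24 h after chemical dosing. IL-1a measured by ELISA; responses fitted bidirectionally against DMSO baseline (negative control), so gain or loss of signal both count.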

Row | Compound | outcome | AC50
60 | CCCCCCCCCCCC#N | inactive | –
61 | CC(C)CCCCCCCOC(=O)c1ccccc1C(=O)OCCCCCCCC(C)C | inactive | –
62 | O=[N+]([O-])C=Cc1ccccc1 | – | 5.78 µM (active)
63 | O=[N+]([O-])c1ccc(Cl)cc1 | inactive | –
64 | Nc1ccc(-c2ccc(N)c(N)c2)cc1N | – | 15.8 µM (active)

Read-out: TIMP metallopeptidase inhibitor 2 (TIMP2), TIMP2 (gene 7077)
Assay: BSK_KF3CT_TIMP2: BioMAP Diversity Plus: KF3CT Assay for TIMP metallopeptidase inhibitor 2 (TIMP2) Biomarker Activity (AID 2283071)
Conditions: primary human keratinocytes with fibroblasts; actives raise or lower the signal
How it was run: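 Co-culture of human primary keratinocytes and foreskin fibroblasts, measured 24 h after chemical dosing. TIMP-2 quantified by ELISA and fitted in both directions relative to DMSO. Cytotoxicity checked in parallel cultures by SRB total-protein staining.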

Row | Compound | outcome | AC50
65 | CCCCCCCCCCCC#N | inactive | –
66 | CC(C)CCCCCCCOC(=O)c1ccccc1C(=O)OCCCCCCCC(C)C | inactive | –
67 | O=[N+]([O-])C=Cc1ccccc1 | – | 8.02 µM (active)
68 | O=[N+]([O-])c1ccc(Cl)cc1 | inactive | –
69 | Nc1ccc(-c2ccc(N)c(N)c2)cc1N | – | 20 µM (active)

Read-out: Transforming growth factor beta 1 (TGFb1), TGFB1 (gene 7040)
Assay: BSK_KF3CT_TGFb1: BioMAP Diversity Plus: KF3CT Assay for Transforming growth factor beta 1 (TGFb1) Biomarker Activity (AID 2283072)
Conditions: primary human keratinocytes with fibroblasts; actives raise or lower the signal
How it was run: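 Human keratinocyte/foreskin fibroblast co-culture; TGF-b1 measured by ELISA 24 h after dosing, fitted bidirectionally versus DMSO. Cytotoxicity checked in parallel cultures by total protein (SRB staining, 560 nm).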

Row | Compound | outcome | AC50
70 | CCCCCCCCCCCC#N | inactive | –
71 | CC(C)CCCCCCCOC(=O)c1ccccc1C(=O)OCCCCCCCC(C)C | inactive | –
72 | O=[N+]([O-])C=Cc1ccccc1 | – | 3.05 µM (active)
73 | O=[N+]([O-])c1ccc(Cl)cc1 | inactive | –
74 | Nc1ccc(-c2ccc(N)c(N)c2)cc1N | – | 26.6 µM (active)

Read-out: C-C motif chemokine 2 (Homo sapiens) (UniProt P13500)
Assay: BSK_KF3CT_MCP1: BioMAP Diversity Plus: KF3CT Assay for Monocyte Chemoattractant Protein 1 (MCP1/CCL2) Biomarker Activity (AID 2283073)
Conditions: primary human keratinocytes with fibroblasts; actives raise or lower the signal
How it was run: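 KF3CT skin co-culture (keratinocytes/foreskin fibroblasts), 24 h post-dose; MCP-1 by ELISA; gain/loss of signal fit bidirectionally vs DMSO baseline.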

Row | Compound | outcome | AC50
75 | CCCCCCCCCCCC#N | inactive | –
76 | CC(C)CCCCCCCOC(=O)c1ccccc1C(=O)OCCCCCCCC(C)C | inactive | –
77 | O=[N+]([O-])C=Cc1ccccc1 | – | 20 µM (active)
78 | O=[N+]([O-])c1ccc(Cl)cc1 | inactive | –
79 | Nc1ccc(-c2ccc(N)c(N)c2)cc1N | inactive | –
